{
  "source": "PubChem BioAssay AID1259313",
  "about": "(Sanford-Burnham Center for Chemical Genomics, 2017)",
  "note": "Out of some 340,000 compounds screened, about 8,500 (2.5%) were called active. The sample holds actives, similar compounds and a random draw of the others, so the mix is not that of the screen.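 How the source made its calls: active means melting temperature shift of at least 10% of the positive control shift, at one fixed dose; inactive means the rest.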",
  "data": [
    {"tested_on": "Glutamate receptor ionotropic, NMDA 3A (GRIN3A) ligand-binding domain", "experiment": "NR3A LBD thermal stabilization by compounds – biophysical, differential scanning fluorimetry, uHTS, primary screen (AID 1259313)", "settings": "at 25 µM, stronger effect = higher value, 0% = protein alone, 100% = glycine-bound protein", "values": [
      {"molecule": "Cc1cccc(C(=O)Nc2ccc3c(c2)C(=O)N(CC(C)C)C3=O)c1", "Tm shift relative to glycine control": "0.17% (inactive)"},
      {"molecule": "CC(=O)c1ccc(OCCCC(=O)Nc2ccc(C)c(S(=O)(=O)N3CCOCC3)c2)cc1", "Tm shift relative to glycine control": "1.04% (inactive)"},
      {"molecule": "CCOc1ccc(NC(=O)c2ccc(CSc3nnnn3C)cc2)cc1", "Tm shift relative to glycine control": "26.8% (active)"},
      {"molecule": "O=C(O)CCCC(=O)Nc1ccccc1-n1ccnc1", "Tm shift relative to glycine control": "-2.48% (inactive)"},
      {"molecule": "CC(C)CNC(=O)COC(=O)c1ccccc1OCC(=O)Nc1ccc(Br)cc1", "Tm shift relative to glycine control": "0.17% (inactive)"},
      {"molecule": "Cc1cc(C(=O)CC#N)c(C)n1CC(F)(F)F", "Tm shift relative to glycine control": "0.49% (inactive)"},
      {"molecule": "CCOC(=O)CN(C(=O)COc1nc(C)cc(C)c1C#N)c1ccc(Cl)cc1", "Tm shift relative to glycine control": "0.21% (inactive)"},
      {"molecule": "CCCCc1cc(=O)oc2cc(C)cc(OCc3nn[nH]n3)c12", "Tm shift relative to glycine control": "14.2% (active)"},
      {"molecule": "CC1CCCC(NC(=O)c2cc(S(=O)(=O)N3CCCCC3)ccc2Cl)C1C", "note": "(stereo not given)", "Tm shift relative to glycine control": "-1.61% (inactive)"},
      {"molecule": "C=CCNC(=S)N1CCc2[nH]c3ccccc3c2C1", "Tm shift relative to glycine control": "-15.2% (inactive)"},
      {"molecule": "COc1cccc(CN(C)CC(O)COC(c2ccccc2)c2ccccc2C)c1", "note": "(stereo not given)", "Tm shift relative to glycine control": "-2.39% (inactive)"},
      {"molecule": "CC(=O)N(Cc1cccs1)C1CCOC(C)(C)C1", "note": "(stereo not given)", "Tm shift relative to glycine control": "-1.65% (inactive)"},
      {"molecule": "O=C(CN1CCN(S(=O)(=O)c2ccc(Cl)s2)CC1)NCc1ccc(Cl)cc1", "Tm shift relative to glycine control": "-1.27% (inactive)"},
      {"molecule": "COc1cccc(-n2c(SCC(=O)c3c[nH]c4ccccc34)nc3ccccc3c2=O)c1", "Tm shift relative to glycine control": "8.21% (inactive)"},
      {"molecule": "COc1ccc(/C(C)=N\\NC(=O)c2ccc(-c3ccccc3)cc2)c(F)c1", "Tm shift relative to glycine control": "19.6% (active)"},
      {"molecule": "COc1ccc(C)cc1S(=O)(=O)Nc1cccc(Cl)c1Cl", "Tm shift relative to glycine control": "-5.61% (inactive)"},
      {"molecule": "CCCC(=O)Nc1nc2ccc(NC(=O)c3c(F)c(F)c(OC)c(F)c3F)cc2s1", "Tm shift relative to glycine control": "17.1% (active)"},
      {"molecule": "COCCN(CCOC)S(=O)(=O)c1ccc(/C(O)=C(\\C#N)c2nc3ccccc3[nH]2)cc1", "Tm shift relative to glycine control": "0.08% (inactive)"},
      {"molecule": "NC(=O)CSc1c[nH]c2ccccc12", "Tm shift relative to glycine control": "0.83% (inactive)"},
      {"molecule": "COc1ccc(/C=C/CN2CCCC(C(=O)c3cc(F)ccc3F)C2)cc1", "note": "(stereo not given)", "Tm shift relative to glycine control": "-1.5% (inactive)"},
      {"molecule": "CCN(C(=O)CSc1nnc(-c2ccc(OC(F)F)cc2)n1N)C1CCS(=O)(=O)C1", "note": "(stereo not given)", "Tm shift relative to glycine control": "0.42% (inactive)"},
      {"molecule": "COc1cccc(NC(=O)CN(C)C(=O)/C=C/c2cn(-c3ccccc3)nc2-c2cccs2)c1", "Tm shift relative to glycine control": "10.7% (active)"},
      {"molecule": "O=C(O)/C=C\\C(=O)Nc1ccc(OCc2ccccc2)cc1", "Tm shift relative to glycine control": "-0.88% (inactive)"},
      {"molecule": "CN(CC(=O)Nc1ccccc1F)CC(=O)Nc1ccccc1Br", "Tm shift relative to glycine control": "-1.08% (inactive)"},
      {"molecule": "CC(OC(=O)c1cc2ccccc2[nH]1)C(=O)N(C)c1ccccc1", "note": "(stereo not given)", "Tm shift relative to glycine control": "-1.09% (inactive)"},
      {"molecule": "CCCn1nc(C(=O)Nc2ccc3nc(C)sc3c2)c2ccccc2c1=O", "Tm shift relative to glycine control": "-1.69% (inactive)"},
      {"molecule": "COc1ccc(CNC(=O)C2CCN(S(=O)(=O)c3ccc(SC)cc3)CC2)cc1", "Tm shift relative to glycine control": "1% (inactive)"},
      {"molecule": "CC(=O)Nc1ccc(Nc2cc(C)nc(Nc3ccc(NC(C)=O)cc3)n2)cc1", "Tm shift relative to glycine control": "-4.37% (inactive)"},
      {"molecule": "Cc1oc(-c2ccccc2Cl)[n+]([O-])c1C", "Tm shift relative to glycine control": "0.65% (inactive)"},
      {"molecule": "Cc1ccc(S(=O)(=O)N2CC(O)C[C@H]2C(=O)OCC(=O)Nc2ccc(N3CCOCC3)cc2)cc1C", "note": "(stereo not given in full)", "Tm shift relative to glycine control": "1.27% (inactive)"},
      {"molecule": "CN(CC(=O)Nc1ccc(OC(F)F)cc1)S(=O)(=O)/C=C/c1ccccc1", "Tm shift relative to glycine control": "-9.87% (inactive)"},
      {"molecule": "O=[N+]([O-])c1ccc(N/N=C/c2ccccc2)cc1", "Tm shift relative to glycine control": "29.2% (active)"},
      {"molecule": "Cc1cccc(NC(=S)NC23CN4CN(CN(C4)C2)C3)c1", "Tm shift relative to glycine control": "-2.24% (inactive)"},
      {"molecule": "Cc1csc2nc(O)c(C(=O)NCCN3CCOCC3)c(=O)n12", "Tm shift relative to glycine control": "1.24% (inactive)"},
      {"molecule": "O=C(Nc1ccccc1C(=O)Nc1ccncc1)c1ccc([N+](=O)[O-])cc1", "Tm shift relative to glycine control": "-13.8% (inactive)"},
      {"molecule": "Cc1ccc2c(=O)cc(C(=O)NCCc3ccc(S(N)(=O)=O)cc3)oc2c1C", "Tm shift relative to glycine control": "10.6% (active)"},
      {"molecule": "CNC(=S)N1CCC(NC(=O)C(Cc2ccc(F)cc2)NC(C)=O)CC1", "note": "(stereo not given)", "Tm shift relative to glycine control": "-1.22% (inactive)"},
      {"molecule": "COc1ccc(/C(C)=N/NC(=O)c2ccc3nc[nH]c3c2)cc1", "Tm shift relative to glycine control": "-1.41% (inactive)"},
      {"molecule": "c1ccc(-c2c[nH]c(-c3ccccc3)c2)cc1", "Tm shift relative to glycine control": "17.4% (active)"},
      {"molecule": "Cc1cc(Cl)nc(NC(=O)Nc2cccc(Cl)c2)n1", "Tm shift relative to glycine control": "-1.44% (inactive)"},
      {"molecule": "O=C(Oc1ccc(-c2nnco2)cc1)c1ccc(F)c(S(=O)(=O)N2CCOCC2)c1", "Tm shift relative to glycine control": "0.78% (inactive)"},
      {"molecule": "Cc1cccc(OCc2ccc(C(=O)Nc3ccc(F)cc3)cc2)c1", "Tm shift relative to glycine control": "13.3% (active)"},
      {"molecule": "COc1ccc(/C=C/C(=O)OCC(=O)N2CCN(S(=O)(=O)c3ccc(C)cc3C)CC2)cc1OC", "Tm shift relative to glycine control": "2.82% (inactive)"},
      {"molecule": "CC1(C)Cc2c(sc(NC(=O)C(=O)N3CCOCC3)c2C#N)CO1", "Tm shift relative to glycine control": "2.25% (inactive)"},
      {"molecule": "COc1ccccc1CNC(=O)CNC(=O)c1cn(-c2ccccc2OC)c(=O)c2ccccc12", "Tm shift relative to glycine control": "-0.54% (inactive)"},
      {"molecule": "CCOc1ccc(C(=O)Nc2c3c(nn2-c2ccccc2)CS(=O)(=O)C3)cc1", "Tm shift relative to glycine control": "-0.47% (inactive)"},
      {"molecule": "Cc1cccc(C)c1NC(=O)CSc1nc2c([nH]1)c(=O)n(C)c(=O)n2C", "Tm shift relative to glycine control": "-0.47% (inactive)"},
      {"molecule": "Cc1ccc(Oc2cnn(-c3ccccc3)c(=O)c2Br)cc1", "Tm shift relative to glycine control": "-1.23% (inactive)"},
      {"molecule": "CSc1ccccc1-c1nnc(-c2ccc(Cl)cc2)o1", "Tm shift relative to glycine control": "0.54% (inactive)"},
      {"molecule": "CCCSC1=C(C#N)C(c2ccccc2C)C(C(=O)OC)C(=O)N1", "note": "(stereo not given)", "Tm shift relative to glycine control": "-0.63% (inactive)"},
      {"molecule": "Cc1ccc(N2CCN(S(=O)(=O)N(C)C)CC2)cc1Cl", "Tm shift relative to glycine control": "1.66% (inactive)"},
      {"molecule": "COc1ccc(-c2nc(N)ncc2-c2ccc(Cl)cc2)c(O)c1", "Tm shift relative to glycine control": "-3.97% (inactive)"},
      {"molecule": "CCSc1nsc(NC(=O)Nc2cccc(C(C)=O)c2)n1", "Tm shift relative to glycine control": "0.77% (inactive)"},
      {"molecule": "O=C(O)C(CCc1ccccn1)c1ccccc1", "note": "(stereo not given)", "Tm shift relative to glycine control": "0.46% (inactive)"},
      {"molecule": "COc1ccc(NC(=O)C2=CC(c3ccc(OC)c(OC)c3)=NS(=O)(=O)N2C)cc1", "Tm shift relative to glycine control": "-11.9% (inactive)"},
      {"molecule": "CCCC(C(=O)n1nc(C)cc1C)C(NS(=O)(=O)c1ccc(C)cc1)c1ccccc1", "note": "(stereo not given)", "Tm shift relative to glycine control": "-0.23% (inactive)"},
      {"molecule": "CN(c1ccccc1)S(=O)(=O)c1cc(C(=O)Nc2nc3ccccc3[nH]2)ccc1Cl", "Tm shift relative to glycine control": "-0.62% (inactive)"},
      {"molecule": "CC(C)CN(Cc1c(O)ccc2c(=O)c(-c3ccccc3)coc12)CC(C)C", "Tm shift relative to glycine control": "-7.19% (inactive)"},
      {"molecule": "Cc1cccc(NC(=S)Nc2ccc(Cl)c(Cl)c2)c1", "Tm shift relative to glycine control": "14.9% (active)"},
      {"molecule": "Cc1cc(C)c(-c2csc(NC(=O)CCCc3nc4ccccc4c(=O)[nH]3)n2)c(C)c1", "Tm shift relative to glycine control": "-5.38% (inactive)"}
    ]}
  ]
}
